17 compounds from PubChem BioAssay (EPA / NIEHS) can be followed below.

Read-out in experiment [1]: Thyroid Hormone Responsive (THRSP), THRSP (gene 7069)
The experiment is described as follows: LTEA_HepaRG_THRSP: Life Technologies and Expression Analysis (LTEA) Assay for Thyroid Hormone Responsive (THRSP) using HepaRG (AID 2283536). Conditions: mRNA level, 48 h; actives raise or lower the signal. Put shortly:
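Differentiated human HepaRG cells were exposed in duplicate for 48 h in serum-free induction medium to eight concentrations (top 100 uM, half-log steps, 0.5% DMSO). Expression was quantified by TaqMan qRT-PCR, normalized to ACTB, GAPDH and POLR2A, with bidirectional fitting against DMSO.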

Read-out in experiment [2]: Cellular tumor antigen p53 (Homo sapiens) (UniProt P04637)
The experiment can be described thus: LTEA_HepaRG_TP53: Life Technologies and Expression Analysis (LTEA) Assay for Tumor Protein P53 (TP53) using HepaRG (AID 2283537). The settings on record: mRNA level, 48 h; actives raise or lower the signal. The gist of the method:
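Differentiated HepaRG cells in serum-free induction medium exposed 48 h in duplicate to 8 half-log concentrations, top 100 uM, 0.5% DMSO. TP53 mRNA by TaqMan qRT-PCR (Fluidigm), normalized to ACTB, GAPDH, POLR2A; fitted bidirectionally versus DMSO.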

Read-out in experiment [3]: UDP glucuronosyltransferase (UGT1A1), UGT1A1 (gene 54658)
The experiment can be described thus: LTEA_HepaRG_UGT1A1: Life Technologies and Expression Analysis (LTEA) Assay for UDP glucuronosyltransferase (UGT1A1) using HepaRG (AID 2283538). Conditions: mRNA level, 48 h; actives raise or lower the signal. The gist of the method: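 Human liver HepaRG cultures receive test chemical for 48 h, up to 100 uM in 0.5% DMSO, with phenobarbital induction controls. UGT1A1 mRNA is measured by qRT-PCR and normalized to ACTB, GAPDH and POLR2A.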

Read-out in experiment [4]: UDP glucuronosyltransferase (UGT1A6), UGT1A6 (gene 54578)
The experiment can be described thus: LTEA_HepaRG_UGT1A6: Life Technologies and Expression Analysis (LTEA) Assay for UDP glucuronosyltransferase (UGT1A6) using HepaRG (AID 2283539). The settings on record: mRNA level, 48 h; actives raise or lower the signal. Put shortly: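 Expression was quantified by TaqMan qRT-PCR on Fluidigm arrays with ACTB/GAPDH/POLR2A normalization and bidirectional fitting against 0.5% DMSO. HepaRG cells (~100,000/well) were treated in duplicate for 48 h at eight half-log concentrations up to 100 uM in serum-free induction medium.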

Read-out in experiment [5]: X-box binding protein 1 (XBP1), XBP1 (gene 7494)
The experiment is described as follows: LTEA_HepaRG_XBP1: Life Technologies and Expression Analysis (LTEA) Assay for X-box binding protein 1 (XBP1) using HepaRG (AID 2283540). Conditions: mRNA level, 48 h; actives raise or lower the signal. Put shortly: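 XBP1 transcript by qRT-PCR (housekeeping-normalized: ACTB, GAPDH, POLR2A) after 48 h chemical treatment of HepaRG cells, 8-point half-log series topping at 100 uM, vehicle 0.5% DMSO. Gain and loss of signal fitted relative to DMSO.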

A short description of experiment [6]: LTEA_HepaRG_LDH_cytotoxicity: Cytotoxicity Assessment in the Life Technologies and Expression Analysis (LTEA) Assay (AID 2283563; active = hit-call score of the fitted dose curve at least 0.9, where 1 is the maximum;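 as to AC50: LDH activity released into spent culture medium as a marker of cell death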). Put shortly:
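LDH release into culture medium read after 48 h chemical treatment of HepaRG cells. Duplicate wells, eight-point half-log series topping at 100 uM, 0.5% DMSO vehicle and baseline.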

A short description of experiment [7]: TOX21_p53_BLA_p2_viability: Viability Assessment in the Tox21 HCT-116 p53 Agonism Beta-lactamase Assay, Phase 2 (AID 2283591; active = hit-call score of the fitted dose curve at least 0.9, where 1 is the maximum;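 also: compound exposure lasted 16 h at 37 °C; actives lower the ATP signal meaning cytotoxicity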). Put shortly:
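HCT-116 p53-bla cells (4000/well) rested 5 h at 37C, then received compounds in DMSO (217-fold dilution) for 16 h at 37C, 5% CO2. After the CCF4 read, CellTiter-Glo was added; ATP luminescence was read after 30 min at room temperature.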

Experiment [8] has as its target Cellular tumor antigen p53 (Homo sapiens) (UniProt P04637). The experiment can be described thus: TOX21_p53_BLA_p2_ratio: Tox21 HCT-116 p53 Agonism Beta-lactamase Assay, Ratio, Phase 2 (AID 2283592; active = hit-call score of the fitted dose curve at least 0.9, where 1 is the maximum). Put shortly:
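Gain-of-signal p53 agonism was scored from the beta-lactamase FRET ratio (460/530 nm, 405 nm excitation) in HCT116 cells treated 16 h at 37C, 5% CO2, with DMSO serving as negative control and baseline.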

Experiment [9] is described as follows: TOX21_p53_BLA_p3_viability: Viability Assessment in the Tox21 HCT-116 p53 Agonism Beta-lactamase Assay, Phase 3 (AID 2283593; active = hit-call score of the fitted dose curve at least 0.9, where 1 is the maximum;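 also: cells exposed to compound for 16 h before reading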). Put shortly:
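HCT-116 cells (4000/well) rested 5 h at 37C, then got DMSO compounds by pin tool (217-fold dilution) for 16 h at 37C, 5% CO2. After the bla read, CellTiter-Glo was added and luminescence read at 30 min, room temperature.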

Experiment [10] in a line: ATG_XTT_Cytotoxicity: Cytotoxicity Assessment in the Attagene TRANS-FACTORIAL HepG2 Assay (AID 2283584; active = hit-call score of the fitted dose curve at least 0.9, where 1 is the maximum). Put shortly: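 Viability endpoint from XTT after 24 h chemical exposure of reporter-transfected human HepG2 liver cells; signal loss fitted relative to DMSO negative control.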

Results filed as inconclusive are left out. Active and inactive are the calls of the source. The calls were made as follows, unless noted: active = hit-call score of the fitted dose curve at least 0.9, where 1 is the maximum; inactive = score below 0.9.

In general, AC50 refers to the concentration giving half of the maximal activity seen.

Chain of Cellular tumor antigen p53 (Homo sapiens) (P04637 whole entry, looked up): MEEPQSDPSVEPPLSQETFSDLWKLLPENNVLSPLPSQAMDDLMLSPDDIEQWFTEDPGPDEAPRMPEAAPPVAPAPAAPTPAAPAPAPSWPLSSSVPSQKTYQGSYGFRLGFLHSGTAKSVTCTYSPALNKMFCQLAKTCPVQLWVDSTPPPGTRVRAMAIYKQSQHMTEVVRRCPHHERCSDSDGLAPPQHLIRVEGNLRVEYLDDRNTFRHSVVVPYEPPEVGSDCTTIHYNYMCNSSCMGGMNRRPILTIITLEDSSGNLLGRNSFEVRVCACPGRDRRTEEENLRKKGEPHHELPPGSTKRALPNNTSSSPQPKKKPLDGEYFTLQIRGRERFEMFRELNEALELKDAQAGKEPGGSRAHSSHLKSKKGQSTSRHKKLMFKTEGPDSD

In the case of `CCNP(=S)(OC)O/C(C)=C/C(=O)OC(C)C` (stereo not given), the AC50 in experiment [1] is 32.6 µM (active); in [3] it was 9.32 µM (active). In addition, the compound was called inactive in experiment [2], in experiment [4], in experiment [5], in experiment [6] and in [7].

Take `CCCCC(O)(Cn1cncn1)c1ccc(Cl)cc1Cl` (stereo not given): the AC50 in experiment [1] is 9.77 µM (active); in experiment [2], 72.4 µM (active); in [3] it was 81.4 µM (active); in experiment [4] it was 73.4 µM (active). Further, the result in experiment [5], in experiment [6], in experiment [7], in [8] and in experiment [9] was inactive.

With `CC1(C)C(C=C(Cl)Cl)C1C(=O)OC(C#N)c1cccc(Oc2ccccc2)c1` (stereo not given), the result in [1], in experiment [2], in [4], in experiment [5], in experiment [6] and in experiment [10] was inactive. Further, the call in [7], in [8] and in experiment [9] was inactive. Also, the half-maximal activity concentration (AC50) in [3] is 17.3 µM (active).

In the case of `Nc1cnn(-c2ccccc2)c(=O)c1Cl`, the result in [1], in [2], in experiment [4], in [5], in experiment [6] and in [7] was inactive. For the same compound, in [8], the result was inactive. Moreover, the AC50 in experiment [3] was 50 µM (active).

Consider `CO/N=C(/C1=NOCCO1)c1ccccc1Oc1ncnc(Oc2ccccc2Cl)c1F`, for which the AC50 was 27.1 µM (active) in experiment [1]; 27.1 µM (active) in [2]; 35.8 µM (active) in experiment [3]; 50 µM (active) in experiment [4]; 33 µM (active) in [6]; 3.05 µM (active) in experiment [8]. Also, the compound was classed as inactive in [5], in experiment [7] and in experiment [9].

With `CCN(CC)c1nc(C)cc(OP(=S)(OC)OC)n1`, the outcome in experiment [1], in experiment [2], in [5], in experiment [6], in experiment [7] and in experiment [8] was inactive. Also, the concentration at half-maximal activity (AC50) is 12.8 µM (active) in experiment [3] and 3.58 µM (active) in [4].

As to `C=C(C)CN(CC)c1c([N+](=O)[O-])cc(C(F)(F)F)cc1[N+](=O)[O-]`, the compound was called inactive in experiment [1], in [2], in experiment [4], in experiment [5], in [6] and in experiment [10]. The compound was called inactive in [7], in experiment [8] and in experiment [9]. Further, the concentration at half-maximal activity (AC50) in [3] is 50 µM (active).

In the case of `CCCCOCN(C(=O)CCl)c1c(CC)cccc1CC`, the result in experiment [1], in experiment [2], in experiment [4], in [5], in [6] and in experiment [7] was inactive. Moreover, the result in [8] was inactive. In experiment [3], the AC50 is 50 µM (active).

For `COP(=O)(OC)O/C(C)=C/C(=O)N(C)C`, the compound was called inactive in experiment [1], in experiment [2], in experiment [3], in experiment [4], in [5] and in experiment [6]. In addition, the compound was classed as inactive in experiment [7].

Turning to `Nc1c(Cl)c(Cl)nc(C(=O)O)c1Cl`, the outcome in [1], in experiment [2], in [3], in [4], in experiment [5] and in experiment [6] was inactive. The result in experiment [7] and in experiment [9] was inactive. The half-maximal activity concentration (AC50) in experiment [8] was 75.6 µM (active).

Regarding `COCC(=O)N(c1c(C)cccc1C)C(C)C(=O)OC` (stereo not given), the call in experiment [1], in [2], in experiment [3], in experiment [4], in experiment [5] and in [6] was inactive. Also, the result in experiment [7], in [8] and in experiment [9] was inactive.

For `CCCCC(C#N)(Cn1cncn1)c1ccc(Cl)cc1` (stereo not given), the results for the AC50 in experiment [1] and in experiment [3] were 25 µM (active) and 12.2 µM (active), respectively. The compound was classed as inactive in experiment [2], in [4], in experiment [5], in [6], in [7] and in experiment [8]. Also, the compound was called inactive in experiment [9].

Regarding `CC(C)N1C(=O)N(c2ccccc2)CSC1=NC(C)(C)C`, the compound was called inactive in experiment [1], in [5], in experiment [8] and in experiment [9]. The AC50 in experiment [2] is 76.2 µM (active); in experiment [3], 88.8 µM (active); in experiment [4], 85.1 µM (active); in [6] it was 84.1 µM (active); in [7] it was 84.6 µM (active).

As to `COP(=S)(OC)Oc1ccc([N+](=O)[O-])c(C)c1`, the compound was called inactive in [1], in experiment [2], in experiment [4], in experiment [5], in experiment [6] and in [10]. In addition, the compound was classed as inactive in experiment [7], in experiment [8] and in experiment [9]. Besides, the AC50 in experiment [3] was 11.5 µM (active).

On to `N#Cc1c(Cl)cccc1Cl`, for which the compound was classed as inactive in [1], in experiment [2], in experiment [3], in [4], in experiment [5] and in experiment [6].

Turning to `CS(=O)(=O)c1cc(C(F)(F)F)ccc1C(=O)c1cnoc1C1CC1`, the compound was called inactive in experiment [1], in experiment [2], in experiment [3], in [4], in experiment [5] and in [6]. Moreover, the compound was called inactive in [7].

Turning to `CC(C)NC(=O)N1CC(=O)N(c2cc(Cl)cc(Cl)c2)C1=O`, the AC50 in experiment [1] is 50 µM (active); in experiment [3], 4.3 µM (active); in experiment [5] it was 14.8 µM (active). Further, the compound was classed as inactive in [2], in experiment [4], in experiment [6], in experiment [10], in experiment [7] and in experiment [8]. The compound was called inactive in experiment [9].
